Source: PubChem BioAssay (NCATS)
Inconclusive results are not listed. Calls of active or inactive are those of the source. The call rests on the fitted dose curve.

molecular target: Thyroid hormone receptor beta (Homo sapiens) (UniProt P10828); test: qHTS assay for small molecule agonists of thyroid hormone receptor beta signaling (AID 588545); details: TR-UAS-bla GripTite HEK 293, beta-lactamase ratio, agonist mode, 18 h, percent of T3 response, DMSO as zero; series mostly up to 76.7 µM
Description: NIH Chemical Genomics Center [NCGC]
U.S. Environmental Protection Agency [EPA]
National Institutes of Environmental Health Sciences [NIEHS]
National Toxicology Program [NTP]
Thyroid hormone receptor (TR) belongs to nuclear hormone receptor superfamily. There are two subtypes for TR: TR-alpha and TR-beta. TR-beta plays a major role in regulating plasma cholesterol levels and it mediates the biological activities of thyroid hormone. Screening environmental chemicals on TR-beta signaling will provide important information for the mechanism of compound action.
NCGC Assay Protocol Summary
Using a beta-lactamase reporter-gene under control of the TR response element, a cell-based assay [GeneBLAzer TR-UAS-bla-GripTite assay developed by Invitrogen] was used to measure TR-beta signaling in agonist mode. TR-UAS-bla-GripTite HEK 293 cells were used with assay medium containing 2% charcoal/dextran FBS, 0.1 mM NEAA and 1 mM sodium pyruvate. The assay was performed in clear bottom black Greiner 1536-well plates. T3 was used as a positive control in the screen. Library compounds were measured for their ability to stimulate the reporter gene activity. Compounds were screened in a titration series in 1536-well format. The fluorescence intensity (405 nm excitation, 460/530 nm emission) was measured using an EnVision plate reader. Data was normalized relative to T3 control (10 nM, 100%), and DMSO only wells (basal, 0%). Concentration-response titration points for each compound were fitted to the Hill equation yielding concentrations of half-maximal stimulation (EC50) and maximal response (efficacy) values.
qHTS protocol for TR-beta beta-lactamase assay in agonist mode
[Step] [Parameter] [Value] [Description]
1. Reagent; 6 uL; 2500 cells/well
2. Incubation; 37 C for 4 hrs
- Dose response; start 3.8 uM, 1:3 dilutions, duplicates in first column
- Two columns of each 10 and 0.4 nM (finals) concentrations.
5. Incubation; 37 C for 18 hrs
6. Detection reagent; 1 uL of CCF4-dye
7. Incubation; RT for 2 hrs
8. Detection; Fluorescence; Envision plate reader

Chain of Thyroid hormone receptor beta (Homo sapiens) (P10828 whole entry, looked up): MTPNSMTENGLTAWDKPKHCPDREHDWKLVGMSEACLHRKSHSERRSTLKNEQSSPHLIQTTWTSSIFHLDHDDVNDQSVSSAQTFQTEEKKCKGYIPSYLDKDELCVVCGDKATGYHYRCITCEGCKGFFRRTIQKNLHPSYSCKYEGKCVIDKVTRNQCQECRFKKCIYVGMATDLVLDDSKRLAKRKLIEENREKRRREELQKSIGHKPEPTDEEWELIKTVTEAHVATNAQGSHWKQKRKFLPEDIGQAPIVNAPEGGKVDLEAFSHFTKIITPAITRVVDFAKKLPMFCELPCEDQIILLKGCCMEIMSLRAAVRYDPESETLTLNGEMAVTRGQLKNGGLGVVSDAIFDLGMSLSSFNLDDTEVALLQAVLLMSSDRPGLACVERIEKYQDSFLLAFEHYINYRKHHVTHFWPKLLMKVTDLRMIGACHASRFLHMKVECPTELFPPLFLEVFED

| Compound | outcome |
| --- | --- |
| CCNc1nc(Cl)nc(NC(C)C)n1 | inactive |
| C[N+](C)(C)Cc1ccccc1 | inactive |
| O=S1OCC2C(CO1)C1(Cl)C(Cl)=C(Cl)C2(Cl)C1(Cl)Cl (stereo not given) | inactive |
| NC(=S)Nc1ccccc1 | inactive |
| CN=C=S | inactive |
| Cc1ccc(O)c(C)c1 | inactive |
| CCC(=O)Nc1ccc(Cl)c(Cl)c1 | inactive |
| c1ccc2c(c1)CCCC2 | inactive |
| CCC[CH2][Sn]([Cl])([Cl])[Cl] | inactive |
| COC(=O)NC(=S)Nc1ccccc1NC(=S)NC(=O)OC | inactive |
| CCOc1ccc(N)cc1 | inactive |
| COP(=S)(OC)Oc1ccc([N+](=O)[O-])cc1 | inactive |
| C=CCc1ccc2c(c1)OCO2 | inactive |
| Cc1ccc2ccccc2c1 | inactive |
| C=CCOC(=O)c1ccccc1N | inactive |
| O=C(Cl)/C=C/C(=O)Cl | inactive |
| S=C=Nc1cccc2ccccc12 | inactive |
| CC(O)CCl (stereo not given) | inactive |
| Cc1cccc(C#N)c1 | inactive |
| C=CC(=O)OCC | inactive |

| Compound | outcome |
| --- | --- |
| O=NN(CCO)CCO | inactive |
| CNC(=O)N(C)c1nnc(C(C)(C)C)s1 | inactive |
| CCOCN(C(=O)CCl)c1c(C)cccc1CC | inactive |
| COc1ccc(N)cc1 | inactive |
| Brc1ccc(Oc2cc(Br)c(Br)cc2Br)c(Br)c1 | inactive |
| CCOP(=S)(OCC)SCSC(C)(C)C | inactive |
| C=C(C)C#N | inactive |
| C=C(C)C(=O)OCC1CO1 (stereo not given) | inactive |
| N#CCCCl | inactive |
| [O-][Br+2]([O-])O | inactive |
| CC(C)(C)OO | inactive |
| COP(N)(=O)SC (stereo not given) | inactive |
| c1ccc(-c2ccccc2)cc1 | inactive |
| CCCSC(=O)Cl | inactive |
| O=C(Cl)C(Cl)(Cl)Cl | inactive |
| CCCCOCCOP(=O)(OCCOCCCC)OCCOCCCC | inactive |
| ClC(Cl)=C(c1ccc(Cl)cc1)c1ccc(Cl)cc1 | inactive |
| OCC1CO1 (stereo not given) | inactive |
| ClC1=C(Cl)C2(Cl)C3C4C=CC(C4)C3C1(Cl)C2(Cl)Cl (stereo not given) | inactive |
| c1ccc(OP(Oc2ccccc2)Oc2ccccc2)cc1 | inactive |
